# Test results published in PubChem BioAssay (Tox21).
# Values without a mark were called inactive. Results filed as inconclusive are left out. A call without a number means that no potency is given here. The source made the active and inactive calls. Unless noted, calls come from the whole dose curve; as a rule, active = well fitted curve in the direction sought with a large enough effect in the repeat runs; inconclusive = weak or mixed curves; inactive = no such curve, though single readings can be large; an effect the other way counts as inactive or inconclusive.
# Legend:
# [1] = qHTS assay to identify small molecule agonists of the TGF-beta/Smad signaling pathway - cell viability counter screen (AID 1346829); note: top concentration of the series differs between compounds; nearly all actives have a fitted effect of over 45% in size
# Outline: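 HEK 293T SBE-bla line, 5 hr compound exposure at 37 C, multiplexed CellTiter-Glo viability read by luminescence.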
# [2] = qHTS assay to identify small molecule agonists of the TGF-beta/Smad signaling pathway (AID 1346859; active = well fitted activation curve with a large enough effect in the signal ratio in the repeat runs, not every such curve was filed as active; the % refers to the signal ratio; note: series mostly up to about 77 µM)
# Outline: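 Smad-responsive beta-lactamase reporter cells (HEK 293T) received compounds from DMSO stocks after overnight attachment, were incubated 5 hr, then treated 2 hr with FRET substrate before dual-emission fluorescence measurement (405 nm excitation).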
# [3] = target: Thyrotropin-releasing hormone receptor (Homo sapiens) (UniProt P34981); assay: qHTS assay to identify small molecule antagonists of the thyrotropin-releasing hormone receptor (TRHR) signaling pathway (AID 1346877; active = well fitted inhibition curve with a large enough effect in the repeat runs, not every such curve was filed as active; note: series mostly up to about 51 µM)
# Outline: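 Calcium signal in dye-loaded TRHR/HEK293 cells; compounds added 5 min before TRH (1 nM final); fluorescence monitored 3 min at 1 s steps.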
# [4] = target: Thyrotropin-releasing hormone receptor (Homo sapiens) (UniProt P34981); assay: qHTS assay to identify small molecule agonists of the thyrotropin-releasing hormone receptor (TRHR) signaling pathway (AID 1346891; calls by dose curve;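 note: HEK293 cells expressing TRHR with calcium dye readout; series mostly up to about 58 µM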)
# Outline: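 Agonist-mode calcium mobilisation screen: TRHR-transfected HEK293 cells cultured overnight (18 h), dye-loaded for 2 h at 37 °C, exposed to compounds, and monitored by fluorescence for 3 min.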
# [5] = Caspase-3/7 induction in HepG2 cells by small molecules, qHTS assay (AID 1346978); note: nearly all actives have a fitted effect of over 15% in size
# Outline: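 Wild-type HepG2 cells (2,000/well) were settled 5 h at 37 C, 5% CO2, then exposed to compounds in DMSO for 17 h. Caspase-3/7 activity was read by luminescence 30 min after adding Caspase-Glo 3/7 reagent at room temperature.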
# [6] = Caspase-3/7 induction in CHO-K1 cells by small molecules, qHTS cell viability counter screen (AID 1346979); note: nearly all actives have a fitted effect of over 35% in size; note: potency is the fitted concentration of half-maximal effect
# Outline: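 In the same wells as the caspase read, viability of compound-treated wild-type CHO-K1 cells was assessed using CellTiter-Fluor, added after 16hr at 37C and measured by fluorescence following 1hr further incubation.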
# [7] = Caspase-3/7 induction in CHO-K1 cells by small molecules, qHTS assay (AID 1346980); note: nearly all actives have a fitted effect of over 15% in size
# Outline: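 Wild-type cells were seeded at 1,500 per well and settled 5 hr at 37 C, 5% CO2, then exposed to DMSO-dissolved compounds for 17 hr. Caspase-Glo 3/7 reagent was added, and luminescence was read after 30min at room temperature.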
# [8] = Caspase-3/7 induction in HepG2 cells by small molecules, qHTS cell viability counter screen (AID 1346981); note: nearly all actives have a fitted effect of over 30% in size; note: potency is the fitted concentration of half-maximal effect
# Outline: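 After a 5-hr attachment period at 37 C and 5% CO2, wild-type HepG2 cells received compounds in DMSO. Sixteen hours later CellTiter-Fluor was dispensed and the fluorescent signal quantified after a further hour.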
# [9] = target: Nuclear receptor subfamily 1 group I member 2 (Homo sapiens) (UniProt O75469); assay: Human pregnane X receptor (PXR) small molecule agonists, qHTS assay (AID 1346982); note: nearly all actives have a fitted effect of over 35% in size
# Outline: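 Tox21 qHTS; PXR-Luc HepG2; compounds pinned from DMSO; 24 hr, 37 C; ONE-Glo luciferase detection, 30 min room temperature.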
# [10] = target: Cytochrome P450 2C19 (Homo sapiens) (UniProt P33261); assay: Cytochrome P450 Family 2 Subfamily C Member 19 (CYP2C19) small molecule antagonists: luciferase reporter qHTS assay (AID 1671197); note: nearly all actives have a fitted effect of over 65% in size; note: potency is the fitted concentration of half-maximal effect
# Outline: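 First, compounds are pinned into enzyme-substrate mix and held 10 min at room temperature. Second, NADPH regeneration solution is added and plates incubate 1 h at 37C. Third, detection reagent is added and luminescence read after 20 min.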
# [11] = target: Voltage-gated inwardly rectifying potassium channel KCNH2 (Homo sapiens) (UniProt Q12809); assay: Human Ether-a-go-go-Related Gene (hERG) channel small molecule antagonists: fluorescence cell-based qHTS assay (AID 1671200); note: nearly all actives have a fitted effect of over 50% in size; note: potency is the fitted concentration of half-maximal effect
# Outline: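 Quantitative HTS in hERG-U2OS cells: thallium entry through the channel reports activity, read as continuous 480/540 nm fluorescence over 2 min after stimulus addition.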
# [12] = target: Cytochrome P450 3A4 (Homo sapiens) (UniProt P08684); assay: Cytochrome P450 Family 3 Subfamily A Member 4 (CYP3A4) small molecule antagonists: luciferase reporter qHTS assay (AID 1671201); note: nearly all actives have a fitted effect of over 50% in size; note: potency is the fitted concentration of half-maximal effect
# Outline: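 Inhibition of CYP3A4 is measured as loss of light: the enzyme converts a proluciferin substrate to luciferin, detected luminescently. Reaction ran 1 h at room temperature with NADPH regeneration after a 10 min compound preincubation.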
# [13] = Human pregnane X receptor (PXR) small molecule agonists, qHTS cell viability counter screen (AID 1346977); note: nearly all actives have a fitted effect of over 50% in size
# Outline: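 Measures live-cell protease fluorescence (CellTiter-Fluor) in PXR-Luc HepG2 cells treated 24hr with compounds at 37C. Cells had 5hr to attach before pin transfer of DMSO solutions.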
# [14] = target: Cytochrome P450 2D6 (Homo sapiens) (UniProt P10635); assay: Cytochrome P450 Family 2 Subfamily D Member 6 (CYP2D6) small molecule antagonists: luciferase reporter qHTS assay (AID 1671196); note: nearly all actives have a fitted effect of over 50% in size; note: potency is the fitted concentration of half-maximal effect
# Outline: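 Room-temperature luminescent CYP2D6 activity assay: compound preincubated 10 min with enzyme–substrate mix, NADPH-initiated reaction 1 h, detection reagent 20 min before reading.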
# [15] = target: Cytochrome P450 2C9 (Homo sapiens) (UniProt P11712); assay: Cytochrome P450 Family 2 Subfamily C Member 9 (CYP2C9) small molecule antagonists: luciferase reporter qHTS assay (AID 1671198); note: nearly all actives have a fitted effect of over 50% in size; note: potency is the fitted concentration of half-maximal effect
# Outline: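 CYP2C9 activity was measured with a P450-Glo proluciferin substrate. Enzyme–substrate mix was held with compound for 10 min at room temperature, then NADPH regeneration solution was added for 1 h at 37C. Luciferin product was read as luminescence.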
# [16] = target: Cytochrome P450 1A2 (Homo sapiens) (UniProt P05177); assay: Cytochrome P450 Family 1 Subfamily A Member 2 (CYP1A2) small molecule antagonists: luciferase reporter qHTS assay (AID 1671199); note: nearly all actives have a fitted effect of over 50% in size; note: potency is the fitted concentration of half-maximal effect
# Outline: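 Room-temperature CYP1A2 reaction with proluciferin substrate: compounds added from DMSO, 10 min preincubation, NADPH regeneration for 1 h. Luciferin detection reagent then added; luminescence recorded as RLU.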
# [17] = target: Nuclear receptor subfamily 1 group I member 2 (Rattus norvegicus) (UniProt Q9R1A7); assay: Rat pregnane X receptor (rPXR) activation by small molecules, qHTS assay (AID 1346983); settings: rPXR luciferase reporter cells, One-Glo luminescence, 24 h; max activation: stronger effect = higher value; note: nearly all actives have a fitted effect of over 20% in size
# Outline: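 Cell-based rPXR luciferase reporter assay, 2,000 cells per well, rested 5hr at 37 C before compound addition in DMSO, then 24 hr at 37 C. One-Glo reagent was added and luminescence read after 30 min at room temperature.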
# [18] = target: Nuclear receptor subfamily 1 group I member 2 (Homo sapiens) (UniProt O75469); assay: CYP3A4 induction through human pregnane X receptor (PXR) by small molecules, qHTS assay (AID 1346984); note: nearly all actives have a fitted effect of over 40% in size
# Outline: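 Cells (DPX-2; HepG2 with PXR element plus CYP3A4-promoter luciferase) settled 5hr, then were treated 24hr at 37C. A 3hr, 3uM-final Luciferin-IPA step preceded luminescence measurement with One-Glo.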
# Cytochrome P450 2C19 (Homo sapiens), sequence (P33261 whole entry, looked up): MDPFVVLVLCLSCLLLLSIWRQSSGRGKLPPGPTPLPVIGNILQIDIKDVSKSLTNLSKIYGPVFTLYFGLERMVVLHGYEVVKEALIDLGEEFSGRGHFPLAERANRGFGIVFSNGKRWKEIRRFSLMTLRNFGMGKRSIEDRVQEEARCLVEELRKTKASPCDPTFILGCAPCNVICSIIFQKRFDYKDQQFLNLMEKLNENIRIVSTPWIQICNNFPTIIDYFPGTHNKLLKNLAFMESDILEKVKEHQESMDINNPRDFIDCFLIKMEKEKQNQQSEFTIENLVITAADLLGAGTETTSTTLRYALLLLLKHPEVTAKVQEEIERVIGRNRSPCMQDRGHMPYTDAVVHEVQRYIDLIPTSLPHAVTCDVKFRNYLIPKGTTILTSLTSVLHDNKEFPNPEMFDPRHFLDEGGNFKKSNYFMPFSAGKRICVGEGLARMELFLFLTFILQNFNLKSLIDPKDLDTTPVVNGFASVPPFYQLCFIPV
# Cytochrome P450 3A4 (Homo sapiens), sequence (P08684 whole entry, looked up): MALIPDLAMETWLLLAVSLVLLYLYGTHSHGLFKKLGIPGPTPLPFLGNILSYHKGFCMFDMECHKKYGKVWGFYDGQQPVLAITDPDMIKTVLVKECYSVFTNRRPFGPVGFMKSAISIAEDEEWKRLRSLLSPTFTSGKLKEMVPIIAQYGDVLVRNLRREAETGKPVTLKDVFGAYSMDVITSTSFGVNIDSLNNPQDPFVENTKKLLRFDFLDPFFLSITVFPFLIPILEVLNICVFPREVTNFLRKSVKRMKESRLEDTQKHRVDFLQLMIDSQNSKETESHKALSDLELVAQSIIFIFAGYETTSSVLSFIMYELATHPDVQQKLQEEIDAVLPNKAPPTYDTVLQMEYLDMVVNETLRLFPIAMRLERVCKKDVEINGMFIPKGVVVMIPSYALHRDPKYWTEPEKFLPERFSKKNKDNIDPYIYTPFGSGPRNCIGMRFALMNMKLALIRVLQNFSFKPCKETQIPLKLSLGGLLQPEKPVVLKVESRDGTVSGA
# Cytochrome P450 2C9 (Homo sapiens), sequence (P11712 whole entry, looked up): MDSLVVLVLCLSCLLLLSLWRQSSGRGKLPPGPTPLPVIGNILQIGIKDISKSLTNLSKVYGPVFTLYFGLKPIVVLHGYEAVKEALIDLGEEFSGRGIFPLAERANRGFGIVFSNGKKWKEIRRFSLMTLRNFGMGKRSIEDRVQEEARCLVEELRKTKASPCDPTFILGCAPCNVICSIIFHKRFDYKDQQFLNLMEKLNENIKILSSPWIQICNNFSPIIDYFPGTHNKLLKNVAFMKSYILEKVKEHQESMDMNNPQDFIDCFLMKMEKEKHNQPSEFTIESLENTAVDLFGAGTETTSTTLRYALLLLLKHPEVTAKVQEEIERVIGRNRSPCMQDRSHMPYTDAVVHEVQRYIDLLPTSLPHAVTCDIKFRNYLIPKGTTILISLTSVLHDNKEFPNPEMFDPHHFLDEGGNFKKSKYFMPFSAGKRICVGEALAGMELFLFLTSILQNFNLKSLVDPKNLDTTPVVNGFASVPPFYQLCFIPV
# Thyrotropin-releasing hormone receptor (Homo sapiens), sequence (P34981 whole entry, looked up): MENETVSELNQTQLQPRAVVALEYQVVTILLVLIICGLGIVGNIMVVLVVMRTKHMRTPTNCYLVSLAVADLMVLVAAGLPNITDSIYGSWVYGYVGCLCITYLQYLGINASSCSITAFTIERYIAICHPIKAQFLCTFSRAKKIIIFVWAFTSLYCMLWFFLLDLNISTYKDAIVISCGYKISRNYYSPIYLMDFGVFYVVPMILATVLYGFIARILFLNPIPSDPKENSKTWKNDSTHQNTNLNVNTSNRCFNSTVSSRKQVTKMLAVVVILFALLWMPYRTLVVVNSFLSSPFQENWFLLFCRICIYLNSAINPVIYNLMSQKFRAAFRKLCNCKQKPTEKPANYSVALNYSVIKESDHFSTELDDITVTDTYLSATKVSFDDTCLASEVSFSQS
# Nuclear receptor subfamily 1 group I member 2 (Rattus norvegicus), sequence (Q9R1A7 whole entry, looked up): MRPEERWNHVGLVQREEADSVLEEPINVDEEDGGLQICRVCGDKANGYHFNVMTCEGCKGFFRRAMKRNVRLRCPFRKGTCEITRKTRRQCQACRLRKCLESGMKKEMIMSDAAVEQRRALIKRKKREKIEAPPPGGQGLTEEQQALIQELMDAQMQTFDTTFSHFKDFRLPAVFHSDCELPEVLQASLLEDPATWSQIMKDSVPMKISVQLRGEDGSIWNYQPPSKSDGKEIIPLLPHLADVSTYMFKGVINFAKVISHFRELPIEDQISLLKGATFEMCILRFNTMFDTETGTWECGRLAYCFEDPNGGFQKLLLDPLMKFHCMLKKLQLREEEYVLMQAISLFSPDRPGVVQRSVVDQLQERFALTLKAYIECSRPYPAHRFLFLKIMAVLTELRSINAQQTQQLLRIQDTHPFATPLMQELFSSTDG
# Voltage-gated inwardly rectifying potassium channel KCNH2 (Homo sapiens), sequence (Q12809 whole entry, looked up): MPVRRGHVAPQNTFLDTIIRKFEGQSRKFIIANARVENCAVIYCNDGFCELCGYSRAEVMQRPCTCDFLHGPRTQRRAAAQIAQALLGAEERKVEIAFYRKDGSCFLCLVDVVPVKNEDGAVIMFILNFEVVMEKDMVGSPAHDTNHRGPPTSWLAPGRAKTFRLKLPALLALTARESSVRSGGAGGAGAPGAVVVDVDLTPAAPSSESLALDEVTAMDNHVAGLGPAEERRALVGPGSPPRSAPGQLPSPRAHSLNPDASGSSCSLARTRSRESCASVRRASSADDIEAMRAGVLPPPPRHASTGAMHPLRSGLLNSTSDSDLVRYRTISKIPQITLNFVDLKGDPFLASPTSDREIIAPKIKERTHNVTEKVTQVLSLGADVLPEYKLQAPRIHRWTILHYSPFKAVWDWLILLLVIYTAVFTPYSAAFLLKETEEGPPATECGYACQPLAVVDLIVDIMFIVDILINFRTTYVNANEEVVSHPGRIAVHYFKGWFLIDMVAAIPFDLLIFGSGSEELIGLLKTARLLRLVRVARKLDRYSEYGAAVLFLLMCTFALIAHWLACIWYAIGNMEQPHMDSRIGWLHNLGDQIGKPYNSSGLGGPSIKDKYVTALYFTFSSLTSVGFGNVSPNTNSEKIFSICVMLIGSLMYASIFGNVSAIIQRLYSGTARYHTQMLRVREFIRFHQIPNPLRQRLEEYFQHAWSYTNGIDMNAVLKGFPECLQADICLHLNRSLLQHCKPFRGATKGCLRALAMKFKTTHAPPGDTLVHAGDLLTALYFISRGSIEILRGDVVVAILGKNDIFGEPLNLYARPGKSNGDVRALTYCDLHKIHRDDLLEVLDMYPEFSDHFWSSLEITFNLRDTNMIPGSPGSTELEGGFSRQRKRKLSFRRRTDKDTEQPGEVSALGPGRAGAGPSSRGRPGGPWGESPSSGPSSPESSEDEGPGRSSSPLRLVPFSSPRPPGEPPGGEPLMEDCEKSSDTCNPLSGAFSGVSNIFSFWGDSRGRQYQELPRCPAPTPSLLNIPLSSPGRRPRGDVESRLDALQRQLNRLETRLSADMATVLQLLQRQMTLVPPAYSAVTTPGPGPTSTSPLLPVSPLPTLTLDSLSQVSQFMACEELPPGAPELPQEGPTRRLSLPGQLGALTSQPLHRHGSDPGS
# Cytochrome P450 2D6 (Homo sapiens), sequence (P10635 whole entry, looked up): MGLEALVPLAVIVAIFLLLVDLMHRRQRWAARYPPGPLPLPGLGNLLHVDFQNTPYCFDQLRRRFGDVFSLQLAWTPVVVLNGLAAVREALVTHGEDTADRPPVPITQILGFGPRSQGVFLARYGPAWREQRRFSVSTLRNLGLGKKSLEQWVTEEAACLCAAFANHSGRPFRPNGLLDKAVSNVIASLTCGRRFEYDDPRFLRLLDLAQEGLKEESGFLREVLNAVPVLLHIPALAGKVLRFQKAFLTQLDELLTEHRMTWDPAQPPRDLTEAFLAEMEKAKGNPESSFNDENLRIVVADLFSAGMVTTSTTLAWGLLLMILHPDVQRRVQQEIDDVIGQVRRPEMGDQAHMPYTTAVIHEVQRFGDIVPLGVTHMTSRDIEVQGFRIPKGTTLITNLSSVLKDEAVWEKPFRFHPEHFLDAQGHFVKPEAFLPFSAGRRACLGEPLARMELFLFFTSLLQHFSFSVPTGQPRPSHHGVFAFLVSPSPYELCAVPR
# Cytochrome P450 1A2 (Homo sapiens), sequence (P05177 whole entry, looked up): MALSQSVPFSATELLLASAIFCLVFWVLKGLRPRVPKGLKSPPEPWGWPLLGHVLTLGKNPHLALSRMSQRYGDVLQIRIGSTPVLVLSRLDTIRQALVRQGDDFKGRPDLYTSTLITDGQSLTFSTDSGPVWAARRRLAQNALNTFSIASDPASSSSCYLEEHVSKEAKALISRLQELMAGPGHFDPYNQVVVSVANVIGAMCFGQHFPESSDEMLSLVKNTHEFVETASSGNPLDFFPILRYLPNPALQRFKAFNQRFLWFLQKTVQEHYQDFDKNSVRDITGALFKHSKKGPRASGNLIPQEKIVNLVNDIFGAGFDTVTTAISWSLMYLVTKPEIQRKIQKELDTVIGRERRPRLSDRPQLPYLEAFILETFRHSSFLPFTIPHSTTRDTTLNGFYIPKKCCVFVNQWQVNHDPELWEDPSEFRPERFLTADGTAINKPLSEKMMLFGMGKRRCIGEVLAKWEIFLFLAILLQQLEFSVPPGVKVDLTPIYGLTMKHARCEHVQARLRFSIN
# Nuclear receptor subfamily 1 group I member 2 (Homo sapiens), sequence (O75469 whole entry, looked up): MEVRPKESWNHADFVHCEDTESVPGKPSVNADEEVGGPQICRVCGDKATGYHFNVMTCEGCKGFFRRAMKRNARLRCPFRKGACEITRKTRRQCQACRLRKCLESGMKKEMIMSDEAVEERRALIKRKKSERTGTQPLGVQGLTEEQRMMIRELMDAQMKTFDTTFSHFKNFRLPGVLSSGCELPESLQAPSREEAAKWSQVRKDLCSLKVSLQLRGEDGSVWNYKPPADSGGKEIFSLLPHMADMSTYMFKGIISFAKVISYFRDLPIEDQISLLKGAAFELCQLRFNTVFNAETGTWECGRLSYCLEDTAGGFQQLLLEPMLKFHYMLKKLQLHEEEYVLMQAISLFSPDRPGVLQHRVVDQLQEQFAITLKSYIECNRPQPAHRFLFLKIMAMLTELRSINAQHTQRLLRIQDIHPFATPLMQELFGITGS
SMILES,outcome [1],outcome [2],outcome [3],outcome [4],outcome [5],Potency [6],outcome [7],Potency [8],Potency [9],Potency [10],Potency [11],Potency [12],Potency [13],Potency [14],Potency [15],Potency [16],max activation [17] [%],outcome [18]
CCOC(=O)CC#N,inactive,inactive,inactive,inactive,inactive,inactive,inactive,inactive,inactive,39.5 µM (active),inactive,inactive,,,,,,
COc1cccc2sc(N)nc12,inactive,inactive,inactive,inactive,,,inactive,inactive,,56.7 µM (active),inactive,10.1 µM (active),inactive,11.3 µM (active),inactive,22.6 µM (active),,
OC(CCN1CCCCC1)(c1ccccc1)c1ccccc1,inactive,inactive,inactive,inactive,inactive,inactive,inactive,inactive,inactive,,9.52 µM (active),inactive,,1.38 µM (active),inactive,inactive,-1.14,
COc1ccc(N=Nc2cc(C)c(N=Nc3ccc(S(=O)(=O)O)cc3)cc2OC)cc1,inactive,inactive,inactive,inactive,inactive,54.5 µM (active),inactive,30.6 µM (active),inactive,inactive,inactive,,,inactive,63.3 µM (active),,,
NS(=O)(=O)c1cc2c(cc1Cl)NC(C(Cl)Cl)NS2(=O)=O (centres undefined),inactive,inactive,inactive,inactive,inactive,inactive,inactive,inactive,inactive,,inactive,inactive,,inactive,inactive,inactive,3.75,inactive
CC(=O)Nc1ccc(C)cc1,inactive,inactive,inactive,inactive,inactive,inactive,inactive,inactive,inactive,,,,,inactive,inactive,39.6 µM (active),,
C=C(C)C(=O)OCCCCCCOC(=O)C(=C)C,inactive,inactive,inactive,inactive,inactive,inactive,inactive,inactive,inactive,,inactive,inactive,,inactive,35.6 µM (active),39.9 µM (active),,
Cc1cccc(NC(=S)N(C)C)c1,inactive,inactive,inactive,inactive,inactive,inactive,inactive,,,79.6 µM (active),,,,,inactive,35.6 µM (active),,
CC(C)C(=O)c1ccccc1,inactive,inactive,inactive,inactive,inactive,inactive,inactive,inactive,inactive,inactive,inactive,,,,inactive,,,
Cc1ccc(S(=O)(=O)NC(=O)NC2CCCCCCC2)cc1,inactive,inactive,inactive,inactive,,,inactive,inactive,inactive,,inactive,inactive,inactive,inactive,11 µM (active),inactive,-1.92,inactive
CO[Si](CCCCl)(OC)OC,inactive,inactive,inactive,inactive,,,inactive,inactive,inactive,39.3 µM (active),inactive,3.51 µM (active),inactive,31.2 µM (active),39.3 µM (active),inactive,,
C=C(C)[C@@H]1CC[C@@H](C)C[C@@H]1O,inactive,inactive,,,inactive,inactive,inactive,inactive,inactive,inactive,inactive,inactive,inactive,inactive,inactive,39.9 µM (active),,
C[N+](C)(C)CC(O)CCl (centres undefined),inactive,inactive,,,inactive,inactive,inactive,inactive,inactive,,inactive,inactive,inactive,inactive,inactive,inactive,,
CC(C)CCCC(C)CC=O (centres undefined),inactive,inactive,inactive,,inactive,,inactive,inactive,inactive,79.6 µM (active),inactive,inactive,inactive,inactive,,inactive,,
COc1cc2c(Nc3ccc(Br)cc3F)ncnc2cc1OCC1CCN(C)CC1,inactive,inactive,,,inactive,inactive,inactive,inactive,inactive,inactive,,inactive,inactive,inactive,inactive,30.9 µM (active),-20.7,inactive
O=P(O)(O)OCC(O)CO (centres undefined),inactive,inactive,,,inactive,inactive,inactive,inactive,inactive,,inactive,inactive,inactive,inactive,inactive,inactive,,
CCOC(=O)CCc1ccccc1,inactive,inactive,,,inactive,inactive,inactive,inactive,inactive,,inactive,inactive,inactive,inactive,inactive,,,
CCCC(C)CC (centres undefined),inactive,inactive,,,inactive,inactive,inactive,inactive,inactive,,inactive,inactive,inactive,inactive,inactive,35 µM (active),,
